To fix the notation:
T1: UNK ZnF1-6 (called full-length) (human, UniProt Q9C0B0 30-357)
T1 sequence: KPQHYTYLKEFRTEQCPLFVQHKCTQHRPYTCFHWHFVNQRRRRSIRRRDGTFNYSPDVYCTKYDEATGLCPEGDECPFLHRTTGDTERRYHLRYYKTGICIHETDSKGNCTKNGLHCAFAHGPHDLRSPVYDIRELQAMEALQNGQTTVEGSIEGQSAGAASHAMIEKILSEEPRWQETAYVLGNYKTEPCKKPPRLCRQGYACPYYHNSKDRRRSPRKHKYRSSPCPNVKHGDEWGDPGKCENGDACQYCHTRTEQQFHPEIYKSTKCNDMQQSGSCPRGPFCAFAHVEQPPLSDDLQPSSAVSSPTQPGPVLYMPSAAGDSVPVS

B1: chr11:107429260:107429366:-|CDS|ENSG00000152404|unk|total|mutant (ssRNA)
RNA: GGGAGUUCUACAGUCCGACGAUCGAGGAAACCCACAUAUUCAGAUAAAGCACAAAAUUGUCAAGAAAGCCGAGAAUCAGACUCCGUAAAAUAUGGUAACAGUUCAAGGGACCGAUAUGCUACAACAGAUACUGCAAAAAACCGCAACAGAGGAUUGAGCAUCA
B2: chr10:92030471:92030572:+|3pUTR|ENSG00000095564|unk|FALSE|unique (ssRNA)
RNA: GGGAGUUCUACAGUCCGACGAUCUAUUUUUUUAUUAACUAUUUAUUUGCUAGUUCCAUAAACCAGCUCUUUAACAUAGCUUAUAGUAAUUGAUAUUUUCUUAGAAUAAGUACAGAGCAAUAUAUCAUUAAAGGGCUAUGAAGGCAACAGAGGAUUGAGCAUCA
B3: chr10:92030471:92030572:+|3pUTR|ENSG00000095564|unk|total|mutant (ssRNA)
RNA: B2 RNA with U50C, A51C, U76C, A77C, U83C, A84C, U101C, A102C
B4: ENSG00000136451:be:win_3351|3pUTR|ENSG00000136451|bound_else_gene|NA|bound_elsewhere_windowed (ssRNA)
RNA: GGGAGUUCUACAGUCCGACGAUCGAAGGCAACACAUUCCUACACUUUUAAUGUAUAUGUUUGUUAUAAUGUCCAUGUAAACAUGCCCUAUGUUUGUGCCUUUUAAUUAGUUUGUCUCAAUAAACAAAAUGUAGAGAAAAAUAUCAACAGAGGAUUGAGCAUCA
B5: chr19:9526975:9527076:-|3pUTR|ENSG00000130818|unk|FALSE|unique (ssRNA)
RNA: GGGAGUUCUACAGUCCGACGAUCCCUCUCAGACCUUCCAUCAUUACUAUAUUUCACUUUUAUGCCUAUAAACACACACAAAUUAGCAUAUGUAAUCUAAUACAUUGUAGCUAUUUUUCAGAAGUUAUCAGAUCAAUUAAGUAUCAACAGAGGAUUGAGCAUCA
B6: chr7:115017934:115018035:+|3pUTR|ENSG00000135272|unk|FALSE|unique (ssRNA)
RNA: GGGAGUUCUACAGUCCGACGAUCUGAGAUGAAACGUAGUUUCUAGUUAUAUCAUUACUUAAAGGGCUUAAAAAGAAAAAACUUAGCAAACUUUUGAAUCUUUCUUUUAUUGCUAUUUACACAUACAUACACACAUACAAAACCCAACAGAGGAUUGAGCAUCA
B7: chr11:69653362:69653473:+|3pUTR|ENSG00000110092|msi1_unk|FALSE|overlapping (ssRNA)
RNA: GGGAGUUCUACAGUCCGACGAUCACUGCCAUGUACUAGUUUUAGUUUUCUCUUAGAACAUUGUAUUACAGAUGCCUUUUUUGUAGUUUUUUUUUUUUUUAUGUGAUCAAUUUUGACUUAAUGUGAUUACUGCUCUAUUCCAAACAACAGAGGAUUGAGCAUCA
B8: chr17:44253117:44253371:-|CDS|ENSG00000004939|control|control|control (ssRNA)
RNA: GGGAGUUCUACAGUCCGACGAUCCAAACCUGAGCGCAAGAUGGUCAAGGGCUCCGGCUUCCACCUGGACCUGCUGCUGGUAGUAGGCAUGGGUGGGGUGGCCGCCCUCUUUGGGAUGCCCUGGCUCAGUGCCACCACCGUGCGCAACAGAGGAUUGAGCAUCA
B9: chr6:105096826:105097152:-|3pUTR|ENSG00000112276|msi1|FALSE|unique (ssRNA)
RNA: GGGAGUUCUACAGUCCGACGAUCACUUGCAACCUAGUUUUAAAAUACAUGAGGAUUUUAUGAAAGCUUUAUACAGACAUUUAUAGGAAACUCAUUCUUUGAUUUUAGGUGCCAUUUAAAUUGAUAACACUUACUUUAUAAAAACAACAGAGGAUUGAGCAUCA
B10: chr10:91630394:91630495:-|CDS|ENSG00000119938|unk|total|mutant (ssRNA)
RNA: GGGAGUUCUACAGUCCGACGAUCCUUGGACCUUAAUGAUAUCUCCUCUGCCUUAAAACACCACGAGGAGAAAAACUUGAUUUCCGAUUUCCCUCAGCCUUCAACCGAUUACUUAAGUUUCCGGAGCCACUUUCAGAAGAACUUCAACAGAGGAUUGAGCAUCA
B11: chr11:20048915:20049016:+|CDS|ENSG00000166833|unk|total|mutant (ssRNA)
RNA: GGGAGUUCUACAGUCCGACGAUCGAGCAGUGGGAGCAGCAGUCCUCUCUACAGCAAGAAUGUGGACCUCAACCAGUCUCCGCCCGCCUCCAGCCCCAGCUCAGCCCACUCGGCCCCUUCCAACAGCCUCACCUGGGGCACCAACAACAGAGGAUUGAGCAUCA
B12: chr1:178479239:178479534:-|three_prime_utr|ENSG00000188585|control|control|control (ssRNA)
RNA: GGGAGUUCUACAGUCCGACGAUCCAGUUUCUGUUUCAUGCAAUCUUCUCUGGAUUUUGAGUAAAUUUUAAUUUUUUAAUCCCUAGUAGAACAAGAUUAGGAAGAACUCGACAUGUGCCAAAAAGCACAGACCUACAACUAACACAACAGAGGAUUGAGCAUCA
B13: chr1:214641902:214642005:+|CDS|ENSG00000117724|unk|total|mutant (ssRNA)
RNA: GGGAGUUCUACAGUCCGACGAUCAGAAAUCAAUGUAAUUUUAAACCUCAGAUGGAUCUUGAAGUUAAAGAAAUUUCUCCCGACCGUUAUAAUGCGCAGUUGGUGCAAUCCGAAGCUAUGCUAAGAAAUAAGGAAUUAAAACUUCAACAGAGGAUUGAGCAUCA
B14: chr20:31664451:31666086:-|three_prime_utr|ENSG00000171552|control|control|control (ssRNA)
RNA: GGGAGUUCUACAGUCCGACGAUCAUGCAGCCCAUGCCCACCUGCCCAUCACAGGGUUGGGCCCAGAUCUGGUCCCUUGCAGCUAGUUUUCUAGAAUUUAUCACACUUCUGUGAGACCCCCACACCUCAGUUCCCUUGGCCUCACAACAGAGGAUUGAGCAUCA

Numbering of substitutions follows the chain as printed. Whole data set: some 5,800 sequences, median “enrichment r” near 0.68, cut for the highest 2% near 11. Only a selection was taken, and the highest values are over-represented in it overall.

The target in this assay is T1, UNK ZnF1-6 (called full-length). As to the kind of experiment: nsRBNS (natural sequence RNA bind-n-seq); RBNS binding buffer (assumed for nsRBNS): 25 mM Tris pH 7.5, 150 mM KCl, 3 mM MgCl2, 0.01% Triton X-100, 500 ug/ml BSA, 20 U/ml SUPERase-In, 4 C; UNK is unkempt and MSI1 is Musashi-1; names of the RNAs are library labels; protein concentration not given here; high values mean tight binding.
Consider B1, for which the binding signal is 0.603 enrichment R. With B2, the binding signal stood at 34.3 enrichment R.

Molecule B3 yielded a binding signal of 5.92 enrichment R. B4: the binding signal was determined as 2.53 enrichment R.

Molecule B5 came in with a binding signal of 4.62 enrichment R. B6 gave a binding signal of 5.81 enrichment R.

B7 gave a binding signal of 80.9 enrichment R. The figure for B8 is 0.5 enrichment R.

Molecule B9 gave a binding signal of 1.57 enrichment R. Consider B10, for which the binding signal turned out to be 0.273 enrichment R.

B11: the binding signal worked out at 0.913 enrichment R. B12 registered a binding signal of 0.449 enrichment R. Turning to B13, the binding signal worked out at 0.401 enrichment R.

Consider B14, for which the binding signal amounted to 1.85 enrichment R.

For the origin of these results see paper PMC12136788.
